Cruzain inh Det = cruzain (T. cruzi) inhibition with detergent; P25779; purified cruzain, Z-FR-AMC fluorescence, 0.01% Triton; Potency, µM, most hits filed as inhibitors; 200,000 tested, 0.43% active; note: nearly all actives have a fitted effect of over 40% in size
Target sequence (P25779 123-467 limits assumed): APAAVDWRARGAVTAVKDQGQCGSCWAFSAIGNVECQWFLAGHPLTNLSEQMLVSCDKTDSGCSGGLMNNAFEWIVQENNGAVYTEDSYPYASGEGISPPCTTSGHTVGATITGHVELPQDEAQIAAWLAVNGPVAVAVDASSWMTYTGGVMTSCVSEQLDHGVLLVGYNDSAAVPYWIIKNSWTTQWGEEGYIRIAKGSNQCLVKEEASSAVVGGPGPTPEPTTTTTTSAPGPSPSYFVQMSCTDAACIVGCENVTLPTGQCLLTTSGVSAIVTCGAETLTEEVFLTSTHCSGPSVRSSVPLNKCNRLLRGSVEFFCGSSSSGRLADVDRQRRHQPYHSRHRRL
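Detergent-containing arm of a paired screen for aggregation-based inhibition: 0.01% Triton X-100 present. Cruzain at 1.5 nM cleaved 2 uM Z-FR-AMC at pH 5.5 with 5 mM DTT; AMC fluorescence gain over 60 s measured activity.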
Cruzain noTriton = blocks cruzain activity in detergent-free assay. purified cruzain, Z-FR-AMC fluorescence, no detergent. Potency, µM, actives largely listed as inhibitors. 200,000 tested, 2.3% active. AID 1476; note: nearly all actives have a fitted effect of over 40% in size
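Purified cruzain at 1.5 nM, pre-incubated 15 min with compound at room temperature in 100 mM sodium acetate pH 5.5, 5 mM DTT, 0.00005% Triton X-100. Reaction started with 2 uM Z-FR-AMC; AMC fluorescence increase over 60 s gives rate.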
Papain counter = papain (Carica papaya) inhibition counter-screen. AID 2161. shares compounds with Cruzain inh Det. purified papain, Z-FR-AMC fluorescence cleavage. Potency, µM, actives largely listed as inhibitors. 410 tested, 41% active; note: nearly all actives have a fitted effect of over 35% in size
Large screens that a line does not name were inactive (follow-up assays come after a bar, where shown). Shown are actives, neighbours in structure and some others; about 2.4% of the full set was active somewhere. Calls come from the whole dose curve; as a rule, active = well fitted curve in the direction sought with a large enough effect; inconclusive = small, poorly fitted or top-dose-only effect, or another doubt; inactive = no such curve, though single readings can be large; an effect the other way counts as inactive or inconclusive.

Cc1ccc(C(=O)N/C(=C\c2cccc([N+](=O)[O-])c2)C(=O)OCN2C(=O)c3ccccc3C2=O)cc1	Cruzain inh Det 0.89µM, Cruzain noTriton 16µM | Papain counter inactive
Cc1ccc(C(=O)NCCn2c(N)c(C#N)c3nc4ccccc4nc32)cc1	Cruzain noTriton inconclusive | Papain counter 28µM
O=C(O)c1ccc2nc(-c3cc4cc(Cl)ccc4oc3=O)[nH]c2c1	none
C=C(C)C(=O)OC1(C(F)(F)F)Oc2cc(C)ccc2NC1=O (configuration not stated)	Cruzain inh Det 6.31µM, Cruzain noTriton 7.94µM | Papain counter 28.2µM
COc1ccc2nc(-c3cccc(N)c3)[nH]c2c1	none
CCCCCOc1c(Cl)cc(C(=O)N(Cc2ccc(C)o2)C2CCS(=O)(=O)C2)cc1Cl (configuration not stated)	Cruzain noTriton inconclusive
Cc1ccc2[nH]c(=O)c(CN(Cc3ccccc3)Cc3nnnn3Cc3ccccc3)cc2c1	none (no result: Cruzain inh Det, Cruzain noTriton) | Papain counter inactive
CCCOC(=O)c1c(NC(=O)c2cc3ccccc3c(=O)o2)sc2c1CCC(C)C2 (configuration not stated)	none
Cc1cccc2cc(CN(Cc3ccccc3)Cc3nnnn3Cc3ccccc3)c(=O)[nH]c12	none (no result: Cruzain inh Det, Cruzain noTriton) | Papain counter inactive
Cc1cccc(NC(=O)CSc2nc3c(oc4ccccc43)c(=O)n2C(C)C)c1	none
CC[C@H](CO)NCCN[C@@H](CC)CO	none
Cc1ccc2c(Cl)cc(Cl)c(OCC(=O)Nc3cccc(S(N)(=O)=O)c3)c2n1	none
CCC(=O)NCCc1nc2ccccc2[nH]1	none
Cc1oc(=O)c(NC(=O)c2cccc(Cl)c2)cc1C(=O)c1ccccc1	Cruzain inh Det 1.3µM, Cruzain noTriton 0.63µM | Papain counter inactive
O=[N+]([O-])c1cc(S(=O)(=O)Nc2cccc(C(F)(F)F)c2)ccc1-n1nnc2ccccc21	Cruzain inh Det 4µM, Cruzain noTriton 10µM | Papain counter 28µM
NC(=S)N/N=C\c1ccc(-c2cccc(Cl)c2Cl)o1	Cruzain inh Det 0.631µM, Cruzain noTriton 0.631µM | Papain counter 2.82µM
COc1ccccc1NC(=O)Cn1c(=O)n(CC2CCC(C(=O)NCCc3ccccc3)CC2)c(=O)c2ccccc21 (configuration not stated)	none
Cc1ccc2[nH]c(=O)c(CN(CCCO)Cc3nnnn3Cc3ccco3)cc2c1	none (no result: Cruzain inh Det, Cruzain noTriton) | Papain counter inactive
Cc1c(C(=O)NCc2ccc3c(c2)OCO3)oc2ccc(S(=O)(=O)N3CCCCC3)cc12	Cruzain noTriton inconclusive
COC(=O)Sc1nc(N2CCOCC2)c2c(c1C#N)CC(C)(C)OC2	Cruzain inh Det 10µM, Cruzain noTriton 15.8µM | Papain counter 15.8µM
COc1ccc(C(=N/O)/C(=N/O)c2ccc(OC)cc2)cc1	none
CCc1ccccc1NC(=O)Cc1ccc(-n2c(C)nc3cccnc32)cc1	none
CCn1c(=O)n(CC)c2cc(N3CCCCC3)c(NC(=O)Nc3cc(Cl)ccc3OC)cc21	none
COc1ccc(-c2cc3c(=O)n(CC(=O)Nc4cc(F)ccc4F)ccn3n2)cc1OC	none
Cc1cccc2cc(CN(Cc3cccs3)Cc3nnnn3Cc3ccccc3)c(=O)[nH]c12	none
CCc1ccc2[nH]c(=O)c(CN(Cc3ccccc3)Cc3nnnn3Cc3ccco3)cc2c1	none
CCN1CCCC1CNc1ncnc2c1[nH]c1ccc(Cl)cc12 (configuration not stated)	Cruzain inh Det 25µM, Cruzain noTriton 16µM | Papain counter inactive
COc1ccccc1Cn1c(CNS(=O)(=O)c2ccccc2Cl)nc2cccnc21	none
Oc1ccc(C2=NNC(=NCc3ccc4c(c3)OCO4)SC2)c(O)c1	Cruzain noTriton inconclusive
COc1cc(/C=N/NC(=O)CNC(=O)c2ccccc2)ccc1OC(=O)c1cccs1	none
O=C(Nc1nnc(C2CC2)o1)c1ccc(S(=O)(=O)N2CCCc3ccccc32)cc1	none
COc1ccc(NS(=O)(=O)c2cc(NC(=O)/C=C/c3ccccc3OC)ccc2N2CCCCC2)cc1	Cruzain noTriton 3.2µM | Papain counter inactive
COc1ccc(NS(=O)(=O)c2cc(NC(=O)/C=C/c3cccs3)ccc2N2CCOCC2)cc1	Cruzain noTriton inconclusive
COc1ccc(N2C(=O)CS(=O)(=O)C23C(=O)N(Cc2cccc(F)c2)c2ccccc23)cc1OC (configuration not stated)	none
COc1ccc(/C=N/NC(=O)Cn2nc(C)c([N+](=O)[O-])c2C)cc1	none
CCCCNC(=O)c1ccc2nc(-c3ccco3)c(-c3ccco3)nc2c1	Cruzain inh Det 14µM, Cruzain noTriton 16µM | Papain counter 16µM
CN(CC(=O)Nc1ccc(C#N)cc1)Cc1ccc(Cl)cc1	none
CC(C)OCCCN1C(=O)c2[nH]nc(-c3ccccc3O)c2C1c1cccc(OCc2ccccc2)c1 (configuration not stated)	none
CCCNc1nc(C#N)nc(Nc2ccccc2)n1	none (no result: Cruzain inh Det, Cruzain noTriton) | Papain counter 1µM
CC(=O)N1CC=C2C(C#N)=C(N)C(C#N)(C#N)C(CCc3ccccc3)C2C1 (configuration not stated)	none
CCCCC/C=C\C/C=C\C/C=C\C/C=C\CCCC(=O)C(F)(F)F	none
O=C(Nc1ccc(N2CCCC2)cc1)c1ccc(Br)o1	Cruzain inh Det inconclusive, Cruzain noTriton 7.9µM | Papain counter inactive
